Experimental data reported in PubChem BioAssay AID1814 (Broad Institute, 2009).
Screen size: about 300,000 compounds; about 22,000 (7.3%) were called active. About 2% were inconclusive and are not listed. Rule as the data show it: active = activity score below about -60%; inconclusive = mostly about -28% to -61%; inactive = positive scores. This excerpt belongs to a sample that is enriched for actives.

test: Activators working through SNCA 5'UTR binding (MLPCN) (AID 1814); conditions: alpha-synuclein 5'UTR reporter, activators screen; hits give low values; tested at 7.5 µM

**Q.** With `CCCC1=Nc2cc(C(=O)NCc3ccco3)ccc2Sc2ccccc21` as the molecule, how does the activity score read?
**A.** 87.6% (inactive)

**Q.** With `Cc1ccn(-c2cccc(-n3ccc(C)n3)n2)n1` as the molecule, how does the activity score read?
**A.** -93% (active)

**Q.** For `Cc1ccc(OCc2cc(C(=O)N(C)CCc3ccccc3)no2)cc1C`, which activity score is on record?
**A.** -115% (active)

**Q.** Which activity score does the source give for `CC(O)c1ccc(OCCN(C)c2ccccn2)cc1` (stereo not given) here?
**A.** -143% (active)

**Q.** With `COc1cccc(C(=O)Nc2ccc(N3CCCC3)cc2)c1` as the molecule, how does the activity score read?
**A.** -189% (active)

**Q.** Which activity score does the source give for `COC(=O)c1c(NC(=O)c2cccs2)sc2c1CCCC2` here?
**A.** -128% (active)

**Q.** For `Clc1ccc(-c2csc(-c3ccncc3)n2)cc1`, which activity score is on record?
**A.** -135% (active)

**Q.** With `O=C(NCc1ccccn1)c1cc(-c2ccccc2Cl)on1` as the molecule, how does the activity score read?
**A.** -99.8% (active)

**Q.** With `Cc1cccc(NC(=O)Cc2ccc(Br)cc2)n1` as the molecule, how does the activity score read?
**A.** -90.2% (active)

**Q.** Which activity score does the source give for `O=C(O)c1cccc(N=NN2CCCCCC2)c1` here?
**A.** -74.8% (active)

**Q.** With `Cc1ccccc1NC(=O)CCOc1ccccc1` as the molecule, how does the activity score read?
**A.** -74.9% (active)

**Q.** For `COc1ccc2occ(C(=O)c3ccc(N=C(C)N(C)C)cc3)c2c1`, which activity score is on record?
**A.** -75.8% (active)

**Q.** Which activity score does the source give for `Cc1ccc(C(=O)NNc2ncnc3ccccc23)cc1` here?
**A.** -131% (active)

**Q.** Which activity score does the source give for `O=C(NCCCN1CCOCC1)c1cc(-c2ccccc2F)no1` here?
**A.** -121% (active)

**Q.** Which activity score does the source give for `Clc1cccc(Cl)c1Cn1nnc(-c2cccs2)n1` here?
**A.** -162% (active)

**Q.** With `CCOC(=O)c1ccc(NC(=O)c2cccnc2)cc1` as the molecule, how does the activity score read?
**A.** -77.6% (active)

**Q.** With `Cc1csc(NC(=O)Nc2ccccc2[N+](=O)[O-])n1` as the molecule, how does the activity score read?
**A.** -255% (active)

**Q.** With `COc1ccc(C(=NN)c2ccc(OC)cc2)cc1` as the molecule, how does the activity score read?
**A.** -133% (active)

**Q.** With `COc1ccc(C)c(Cn2c(-c3nonc3N)nc3ccccc32)c1` as the molecule, how does the activity score read?
**A.** 76.2% (inactive)

**Q.** With `CCCCCCCCn1c2c(c(=N)c3c1CCC3)CCCC2` as the molecule, how does the activity score read?
**A.** 101% (inactive)

**Q.** Which activity score does the source give for `CN(C)CCCN(C(=O)c1ccc(S(=O)(=O)N2CCCCCC2)cc1)c1nc2ccc(Br)cc2s1` here?
**A.** 75.3% (inactive)

**Q.** For `c1ccc(CN=C2Nc3ccccc3CS2)nc1`, which activity score is on record?
**A.** -111% (active)

**Q.** With `Cn1nc(C(F)(F)F)cc1-c1ccc(/C=C(\C#N)C(=O)c2cccc(C(F)(F)F)c2)s1` as the molecule, how does the activity score read?
**A.** -76.5% (active)

**Q.** For `Cc1nnc(NC(=O)/C=C/c2ccco2)s1`, which activity score is on record?
**A.** -101% (active)

**Q.** Which activity score does the source give for `CCCNC(=O)c1c(Cl)cnn1-c1ccc(C)cc1` here?
**A.** -137% (active)

**Q.** Which activity score does the source give for `Brc1ccccc1C1N=C(c2ccccc2)NO1` (stereo not given) here?
**A.** -157% (active)

**Q.** Which activity score does the source give for `CN(c1ccc(O)cc1)c1nc(-c2cccnc2)cs1` here?
**A.** -137% (active)

**Q.** Which activity score does the source give for `COc1ccc(NC(=O)c2sccc2SCC#N)cc1` here?
**A.** -77.3% (active)

**Q.** Which activity score does the source give for `CC(C)(C)C(=O)Nc1ccc(C(=O)N/N=C/c2ccccc2OC(=O)c2ccc(Cl)cc2Cl)cc1` here?
**A.** 65.2% (inactive)

**Q.** With `O=C(COc1ccccc1)Nc1ccc(F)cc1` as the molecule, how does the activity score read?
**A.** -69.2% (active)

**Q.** For `Cc1c(C(=O)N2CCCc3ccccc32)sc2nc(-c3ccccc3)cn12`, which activity score is on record?
**A.** -83.5% (active)

**Q.** For `O=C(CSC(=S)N1CCCCC1)c1c(F)cccc1F`, which activity score is on record?
**A.** -175% (active)

**Q.** Which activity score does the source give for `CCN1CCN(C(C(=O)NC2CCCC2)c2cc3c(cc2[N+](=O)[O-])OCO3)CC1` (stereo not given) here?
**A.** -63% (active)

**Q.** With `CCc1ccc(NC(=O)N2CCc3ccccc3C2)cc1` as the molecule, how does the activity score read?
**A.** -68.2% (active)

**Q.** Which activity score does the source give for `CCOC(=O)N/N=C/c1cn(Cc2ccccc2Cl)c2ccccc12` here?
**A.** 42.5% (inactive)

**Q.** Which activity score does the source give for `Cn1cc([N+](=O)[O-])c(C(=O)Nc2ccc3c(c2)OCCO3)n1` here?
**A.** -65.9% (active)

**Q.** For `O=C(OCc1ccc(-c2ccccc2)cc1)c1cccc(O)c1`, which activity score is on record?
**A.** -109% (active)

**Q.** For `CC(=O)Nc1cccc(C(=O)OCC(=O)NCc2cc(C)c(O)c(C)c2)c1`, which activity score is on record?
**A.** -62.5% (active)

**Q.** For `O=C(Nc1ccccc1)c1ccc2nsnc2c1`, which activity score is on record?
**A.** -119% (active)

**Q.** For `COc1ccc2[nH]c(=O)c(-c3noc(-c4ccc(F)cc4)n3)cc2c1`, which activity score is on record?
**A.** -111% (active)

**Q.** With `COc1ccc(NC(=O)c2cc(-c3ccc(C)cc3)on2)cc1` as the molecule, how does the activity score read?
**A.** -154% (active)

**Q.** With `Cc1cc(/C=N/NC(=O)c2cccnc2)c(C)n1CC(C)C` as the molecule, how does the activity score read?
**A.** -116% (active)

**Q.** For `CCOc1cc(/C=N/Nc2cc(C)nc3ccc(C)cc23)ccc1O`, which activity score is on record?
**A.** -66.2% (active)

**Q.** For `COc1ccc(C(=O)Nc2cc(C)c(NC(=O)c3ccccc3OC)cn2)cc1`, which activity score is on record?
**A.** -115% (active)

**Q.** With `COc1ccc(-c2ccc3nnc(SCC(=O)Nc4ccc(NC(C)=O)cc4)n3n2)cc1` as the molecule, how does the activity score read?
**A.** -81.8% (active)

**Q.** Which activity score does the source give for `COc1ccc(C(=O)Cc2cnn(-c3ccccc3)c2)c(O)c1` here?
**A.** -147% (active)

**Q.** Which activity score does the source give for `CN1CCN(c2ccc(NC(=O)c3ccc4c(c3)OCCO4)cc2Cl)CC1` here?
**A.** -66.8% (active)

**Q.** Which activity score does the source give for `Cc1cc(-c2n[nH]c(=S)n2/N=C/C(Br)=C/c2ccccc2)n[nH]1` here?
**A.** -235% (active)

**Q.** For `O=C(Nc1ccc2oc(-c3ccc4ccccc4c3)nc2c1)c1cccs1`, which activity score is on record?
**A.** -233% (active)

**Q.** For `CCn1c(CNc2ccc(OC)cc2)nnc1SCC(=O)c1ccc(OC)cc1`, which activity score is on record?
**A.** -63.6% (active)

**Q.** Which activity score does the source give for `CN(CCO)c1ccc(/C=N/Nc2nncc3ccccc23)cc1` here?
**A.** 57.2% (inactive)

**Q.** With `CCc1c(C)nc2cc(-c3cccs3)[nH]n2c1=O` as the molecule, how does the activity score read?
**A.** -81% (active)

**Q.** For `C=CCn1c(SCC(N)=O)nnc1-c1cc2c(s1)CCC(CC)C2` (stereo not given), which activity score is on record?
**A.** -137% (active)

**Q.** With `O=C(N/N=C/c1ccc(Cl)c(Cl)c1)c1ccc2nc[nH]c2c1` as the molecule, how does the activity score read?
**A.** -191% (active)

**Q.** With `CCNC(=O)CSc1nc(-c2ccccc2)cs1` as the molecule, how does the activity score read?
**A.** -105% (active)

**Q.** For `CC(C)c1ccc(Nc2ncccc2C#N)cc1`, which activity score is on record?
**A.** -111% (active)

**Q.** Which activity score does the source give for `COCn1c(COc2ccccc2)nc2ccccc21` here?
**A.** -65.8% (active)

**Q.** With `Cc1ccc(C(=O)Nc2nc3ccc(Cl)cc3s2)o1` as the molecule, how does the activity score read?
**A.** -183% (active)

**Q.** Which activity score does the source give for `CSc1nccc(NC(=O)c2ccc(C(C)(C)C)cc2)n1` here?
**A.** -147% (active)

**Q.** For `COc1cccc(/C=C2\C=C(c3ccc(C)cc3)OC2=O)c1OC(C)=O`, which activity score is on record?
**A.** -65.8% (active)

**Q.** For `O=C(OCC(=O)c1c[nH]c2ccccc12)c1cccc(O)c1`, which activity score is on record?
**A.** -220% (active)

**Q.** With `O=C(CC1CCCCC1)NCc1ccccc1` as the molecule, how does the activity score read?
**A.** -86.3% (active)

**Q.** Which activity score does the source give for `c1cnc(Nc2nc(-c3ccc4ccccc4c3)cs2)nc1` here?
**A.** -125% (active)

**Q.** Which activity score does the source give for `COc1cccc(/C=N/Nc2cc(C)nc(-c3ccccc3O)n2)c1O` here?
**A.** 82.8% (inactive)

**Q.** Which activity score does the source give for `O=C1Nc2ccccc2C12Nc1ccccc1S2` (stereo not given) here?
**A.** -83.2% (active)
